According to PubChem BioAssay (NCI):
This is part of a sample that, as a whole, favours compounds with a hit. Of some 79,000 tested, about 15% had one in any assay. Activity calls are given as the source filed them. No stated cut-off is given here; in the data, active means growth inhibition above about 70%; inactive means the rest.

Test: NCI Yeast Anticancer Drug Screen. Data for the cln2 rad14 strain (AID 165);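 further: 0% = growth equal to vehicle treated cultures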
Conditions: S. cerevisiae cln2 rad14 strain, at 50.0 µM, stronger effect = higher value
Method in brief: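 Relative to vehicle controls, growth inhibition of compound-treated cln2 rad14 yeast was recorded.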

Row | SMILES | growth inhibition
1 | CCOC(=O)C(COS(C)(=O)=O)(COS(C)(=O)=O)C(=O)OCC | -2.05% (inactive)
2 | CC1CC2C3CCC4=CC(=O)CCC4(C)C3CCC2(C)C1(O)C(=O)CO (stereo unspecified) | -44% (inactive)
3 | COC(=O)C1=C(C)C(=O)CC1 | -11.9% (inactive)
4 | O=C(Nc1ccc([N+](=O)[O-])cc1)C(=O)Nc1ccc([N+](=O)[O-])cc1 | -7.55% (inactive)
5 | C=CC(=O)OC1CCC(C(C)(C)CC)CC1 (stereo unspecified) | -22.7% (inactive)
6 | CCOC(=O)C(=O)CC(=O)c1ccccc1 | -26.4% (inactive)
7 | O=c1nc(Nc2cccc(Cl)c2)oc2cc(Cl)oc(=O)c12 | 19.6% (inactive)
8 | N#CC1(O)CCCCC1 | 23.2% (inactive)
9 | CCOC(=O)c1ccc(NC(=O)Nc2nccs2)cc1 | 11.2% (inactive)
10 | O=C(O)c1ccc(OCc2ccccc2)cc1 | -1.85% (inactive)
11 | CC(=O)C1C(=O)C(=O)N(c2cccc([N+](=O)[O-])c2)C1=O (stereo unspecified) | -9.3% (inactive)
12 | Cc1cc(C(=O)NN)c(C#N)c(=O)[nH]1 | -17.5% (inactive)
13 | CCC(C)c1c(N)n(S(=O)(=O)c2ccc(C)cc2)oc1=O (stereo unspecified) | -25% (inactive)
14 | O=c1cc(C(F)(F)F)[nH]c(=S)[nH]1 | -20.9% (inactive)
15 | OCCc1ccc(Cl)cc1 | 15.3% (inactive)
16 | CCCOCc1cn[nH]n1 | -8.85% (inactive)
17 | Cc1cc(NC(=O)c2ccccc2)c(Cl)cc1N | -13.4% (inactive)

Test: NCI Yeast Anticancer Drug Screen. Data for the bub3 strain (AID 167)
Conditions: S. cerevisiae bub3 mutant strain, at 50.0 µM, stronger effect = higher value
Method in brief: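 Readout: yeast growth inhibition, expressed relative to vehicle-only wells. The test organism is a mutant strain from a panel with lesions in DNA repair or checkpoint genes.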

Row | SMILES | growth inhibition
18 | Cc1ccc2nc(N)nnc2c1 | -17.1% (inactive)
19 | CC(CC(CCC(=O)O)(c1ccccc1)c1ccccc1)N(C)C (stereo unspecified) | 7.95% (inactive)
20 | CCOC(=O)c1ccc(Nc2sc(C(=O)c3ccc(Br)cc3)c(N)c2C#N)cc1 | -3.6% (inactive)
21 | CCCCNc1ccc(-c2ccc(NCCCC)cc2)cc1 | -5.3% (inactive)
22 | O=C(CCl)Nc1ccccc1SCc1cc(Cl)cc2c1OCOC2 | 13.6% (inactive)
23 | NC(CSSCC(N)C(=O)O)C(=O)O (stereo unspecified) | -20.9% (inactive)
24 | C=CCNC(=S)N/C=C(/C(=O)c1ccccc1)c1ccccc1 | -20.4% (inactive)
25 | COC1C(=O)CCC2(CO2)C1(O)C1(C)OC1CCC(C)C (stereo unspecified) | -16.1% (inactive)
26 | O=C(O)C1CSC(c2ccccc2)N1 (stereo unspecified) | -5.55% (inactive)
27 | CN(C)CCOC(=O)Nc1ccc(Cc2ccc(NC(=O)OCCN(C)C)cc2)cc1 | 8.7% (inactive)
28 | CCCCN(C(=O)CC)c1ccccc1 | -12.9% (inactive)
29 | C=CCN1CCCC1=O | -16.2% (inactive)
30 | CC(=O)NC(CCc1ccc(Cl)c(Cl)c1)c1cccc(O)c(=O)c1 (stereo unspecified) | 82.5% (active)
31 | CC(=O)N(C(C)=O)c1ccc(C)cc1 | -11.2% (inactive)
32 | CCNCC(C)(C)O | -0.5% (inactive)
33 | Cc1onc(-c2ccccc2Cl)c1C(=O)Cl | -31.1% (inactive)
34 | O=C(OCc1ccccc1)n1nnc2ccccc21 | 19.2% (inactive)
35 | CC(CCC#N)(CCC#N)C(=O)c1ccccc1 | -4.75% (inactive)
36 | COc1ccc(NNS(=O)(=O)O)cc1 | -1.65% (inactive)

Row | SMILES | growth inhibition
37 | COc1cccc(C(=O)O)c1OC | -5.35% (inactive)
38 | CCOC(=O)C(COS(C)(=O)=O)(COS(C)(=O)=O)C(=O)OCC | -2.35% (inactive)
39 | CC1CC2C3CCC4=CC(=O)CCC4(C)C3CCC2(C)C1(O)C(=O)CO (stereo unspecified) | -14.3% (inactive)
40 | COC(=O)C1=C(C)C(=O)CC1 | 13.9% (inactive)
41 | O=C(Nc1ccc([N+](=O)[O-])cc1)C(=O)Nc1ccc([N+](=O)[O-])cc1 | 3.1% (inactive)
42 | C=CC(=O)OC1CCC(C(C)(C)CC)CC1 (stereo unspecified) | -8.15% (inactive)
43 | CCOC(=O)C(=O)CC(=O)c1ccccc1 | 8.55% (inactive)
44 | O=c1nc(Nc2cccc(Cl)c2)oc2cc(Cl)oc(=O)c12 | 36.5% (inactive)
45 | N#CC1(O)CCCCC1 | 17.9% (inactive)
46 | CCOC(=O)c1ccc(NC(=O)Nc2nccs2)cc1 | -12.4% (inactive)
47 | O=C(O)c1ccc(OCc2ccccc2)cc1 | -28.1% (inactive)
48 | CC(=O)C1C(=O)C(=O)N(c2cccc([N+](=O)[O-])c2)C1=O (stereo unspecified) | -23.4% (inactive)
49 | Cc1cc(C(=O)NN)c(C#N)c(=O)[nH]1 | 2.6% (inactive)
50 | CCC(C)c1c(N)n(S(=O)(=O)c2ccc(C)cc2)oc1=O (stereo unspecified) | 16.6% (inactive)
51 | O=c1cc(C(F)(F)F)[nH]c(=S)[nH]1 | -24.8% (inactive)
52 | OCCc1ccc(Cl)cc1 | -1.3% (inactive)
53 | CCCOCc1cn[nH]n1 | -8.95% (inactive)
54 | Cc1cc(NC(=O)c2ccccc2)c(Cl)cc1N | -21% (inactive)

Test: NCI Yeast Anticancer Drug Screen. Data for the mlh1 rad18 strain (AID 175)
Conditions: S. cerevisiae mlh1 rad18 strain growth inhibition; at 50.0 µM; stronger effect = higher value
Method in brief: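 Test agents were incubated with a yeast strain of defined genotype (DNA damage repair defect). Inhibition of growth was derived by comparison with vehicle-exposed cultures.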

Row | SMILES | growth inhibition
55 | Cc1ccc2nc(N)nnc2c1 | -3.15% (inactive)
56 | CC(CC(CCC(=O)O)(c1ccccc1)c1ccccc1)N(C)C (stereo unspecified) | 13.4% (inactive)
57 | CCOC(=O)c1ccc(Nc2sc(C(=O)c3ccc(Br)cc3)c(N)c2C#N)cc1 | -2.05% (inactive)
58 | CCCCNc1ccc(-c2ccc(NCCCC)cc2)cc1 | 59.5% (inactive)
59 | O=C(CCl)Nc1ccccc1SCc1cc(Cl)cc2c1OCOC2 | -8.9% (inactive)
60 | NC(CSSCC(N)C(=O)O)C(=O)O (stereo unspecified) | -2.05% (inactive)
61 | C=CCNC(=S)N/C=C(/C(=O)c1ccccc1)c1ccccc1 | -53.6% (inactive)
62 | COC1C(=O)CCC2(CO2)C1(O)C1(C)OC1CCC(C)C (stereo unspecified) | -4.55% (inactive)
63 | O=C(O)C1CSC(c2ccccc2)N1 (stereo unspecified) | 2.55% (inactive)
64 | CN(C)CCOC(=O)Nc1ccc(Cc2ccc(NC(=O)OCCN(C)C)cc2)cc1 | 8.3% (inactive)
65 | CCCCN(C(=O)CC)c1ccccc1 | -62.5% (inactive)
66 | C=CCN1CCCC1=O | 4.05% (inactive)
67 | CC(=O)NC(CCc1ccc(Cl)c(Cl)c1)c1cccc(O)c(=O)c1 (stereo unspecified) | 88.9% (active)
68 | CC(=O)N(C(C)=O)c1ccc(C)cc1 | -13.9% (inactive)
69 | CCNCC(C)(C)O | 27.8% (inactive)
70 | Cc1onc(-c2ccccc2Cl)c1C(=O)Cl | -29.3% (inactive)
71 | O=C(OCc1ccccc1)n1nnc2ccccc21 | 2.45% (inactive)
72 | CC(CCC#N)(CCC#N)C(=O)c1ccccc1 | 7.65% (inactive)
73 | COc1ccc(NNS(=O)(=O)O)cc1 | 4% (inactive)

Row | SMILES | growth inhibition
74 | COc1cccc(C(=O)O)c1OC | 0% (inactive)
75 | CCOC(=O)C(COS(C)(=O)=O)(COS(C)(=O)=O)C(=O)OCC | -6.1% (inactive)
76 | CC1CC2C3CCC4=CC(=O)CCC4(C)C3CCC2(C)C1(O)C(=O)CO (stereo unspecified) | -0.55% (inactive)
77 | COC(=O)C1=C(C)C(=O)CC1 | 14.2% (inactive)
78 | O=C(Nc1ccc([N+](=O)[O-])cc1)C(=O)Nc1ccc([N+](=O)[O-])cc1 | 5.3% (inactive)
79 | C=CC(=O)OC1CCC(C(C)(C)CC)CC1 (stereo unspecified) | -18.5% (inactive)
80 | CCOC(=O)C(=O)CC(=O)c1ccccc1 | 11.7% (inactive)
81 | O=c1nc(Nc2cccc(Cl)c2)oc2cc(Cl)oc(=O)c12 | 42.6% (inactive)
82 | N#CC1(O)CCCCC1 | 28.4% (inactive)
83 | CCOC(=O)c1ccc(NC(=O)Nc2nccs2)cc1 | 6.1% (inactive)
84 | O=C(O)c1ccc(OCc2ccccc2)cc1 | 19.9% (inactive)
85 | CC(=O)C1C(=O)C(=O)N(c2cccc([N+](=O)[O-])c2)C1=O (stereo unspecified) | -54.3% (inactive)
86 | Cc1cc(C(=O)NN)c(C#N)c(=O)[nH]1 | -0.5% (inactive)
87 | CCC(C)c1c(N)n(S(=O)(=O)c2ccc(C)cc2)oc1=O (stereo unspecified) | -3.45% (inactive)
88 | O=c1cc(C(F)(F)F)[nH]c(=S)[nH]1 | -26.2% (inactive)
89 | OCCc1ccc(Cl)cc1 | 7.9% (inactive)
90 | CCCOCc1cn[nH]n1 | -2.35% (inactive)
91 | Cc1cc(NC(=O)c2ccccc2)c(Cl)cc1N | -7.95% (inactive)
